This is an account of results in PubChem BioAssay (NCATS).

For assay [1], the target named is Bile acid receptor (Homo sapiens) (UniProt Q96RI1). Put plainly: qHTS assay for small molecule antagonists of farnesoid X receptor signaling (AID 588526). Also: % is scaled to controls: 0 for no effect and ±100 for the full control effect. The procedure, abridged: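 Concentration-response titrations were fitted to the Hill equation for half-maximal inhibition and maximal response, with data normalised to 50 uM chenodeoxycholic acid and DMSO control wells. Cells: FXR-UAS-bla HEK293T, dialyzed FBS.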
A general note: Quantitative high-throughput screening tests each substance at several concentrations.

For assay [2] the target is unchanged. The assay is described as follows: qHTS assay for small molecule agonists of farnesoid X receptor signaling (AID 588527).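 Also: series mostly up to about 77 µM; 0% = vehicle basal and 100% = reference agonist.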 The following applies: HEK293T FXR-UAS-bla, beta-lactamase ratio, 16 h; activation: stronger effect = higher value. The procedure, abridged: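 Read-out: beta-lactamase reporter fluorescence with CCF4 substrate in GeneBLAzer FXR-UAS-bla HEK293T cells, after 16 h compound exposure at 37 C. Response scaled between DMSO basal (0%) and chenodeoxycholic acid at 100 uM (100%).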

The target in assay [3] is Peroxisome proliferator-activated receptor delta (Homo sapiens) (UniProt Q03181). Put plainly: qHTS assay for small molecule agonists of peroxisome proliferator-activated receptor delta signaling (AID 588534).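 Also: 0% = DMSO basal wells and 100% = positive control agonist at 10 µM.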 The procedure, abridged: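 Agonist-mode beta-lactamase reporter readout (CCF4 dye, 2 h at RT) after 18 h at 37 °C exposure to a titration; Hill-equation fitting gave EC50 and maximal response.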

A short description of assay [4]: qHTS assay for small molecule antagonists of peroxisome proliferator-activated receptor delta signaling (AID 588535; active = well fitted inhibition curve with a large enough effect in the signal ratio, with a control signal flat, not every such curve was filed as active; the % refers to the signal ratio;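 as to max response: cells co-treated with a PPAR-delta agonist as stimulator during compound exposure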). The following applies: HEK293T PPARd-UAS-bla, beta-lactamase FRET ratio, 18 h; 460 nm channel. The procedure, abridged:
(§1)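 Inhibition of PPAR-delta response element-driven beta-lactamase expression is measured in HEK293T cells exposed to a compound titration series for 18 hrs at 37 C. Half-maximal inhibition comes from Hill equation fitting.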

The target in assay [5] is Peroxisome proliferator-activated receptor delta (Homo sapiens) (UniProt Q03181). The assay is described as above. The procedure, abridged: as §1
Assay [6] has as its target Vitamin D3 receptor (Homo sapiens) (UniProt P11473). Put plainly: qHTS assay for small molecule agonists of vitamin D receptor signaling (AID 588543).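 Also: 0% = DMSO basal and 100% = reference agonist control.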 The procedure, abridged:
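GeneBLAzer VDR-UAS-bla HEK293T cells in 2% charcoal-stripped FBS medium were dosed with compound titrations for 16 h at 37 °C; CCF4 β-lactamase readout (405 nm ex, 460/530 nm em). EC50 and efficacy from Hill fits, normalized to 50 nM calcitriol (100%) and DMSO (0%).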

The target in assay [7] is Retinoic acid receptor RXR-alpha (Homo sapiens) (UniProt P19793). The assay is described as follows: qHTS assay for small molecule agonists of retinoid X receptor alpha signaling (AID 588544).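 Also: 0% = DMSO basal wells and 100% = reference agonist.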
Assay [8] concerns the target Thyroid hormone receptor beta (Homo sapiens) (UniProt P10828). The assay is described as follows: qHTS assay for small molecule agonists of thyroid hormone receptor beta signaling (AID 588545).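 Also: 0% = DMSO only and 100% = 10 nM T3.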 The essentials: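 TR-UAS-bla-GripTite HEK 293 cells in medium with 2% charcoal/dextran FBS, 0.1 mM NEAA and 1 mM sodium pyruvate were treated with titrated compounds for 18 hrs at 37 C. Beta-lactamase reporter was read with CCF4 dye (ex 405, em 460/530 nm); EC50 from Hill fits.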

Assay [9] is described as follows: qHTS assay for small molecule antagonists of retinoid X receptor alpha signaling (AID 588546; active = well fitted inhibition curve with a large enough effect in the signal ratio, with a control signal flat, not every such curve was filed as active; the % refers to the signal ratio;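 also: cells stimulated with 9-cis-retinoic acid as agonist; % is scaled to controls: 0 for no effect and ±100 for the full control effect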). The following applies: HEK293T RXRa-UAS-bla, beta-lactamase ratio, antagonist mode; measured here: W530 green channel, cytotoxicity proxy. The essentials:
(§2)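 Beta-lactamase reporter inhibition, read as CCF4 fluorescence ratio (ex 405, em 460/530 nm) after 2 h at RT. HEK293T UAS-bla cells, 2500/well, were stimulated with 9-cis-RA at 500 or 100 nM final alongside test compound for 18 h at 37 C.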

The target of assay [10] is Retinoic acid receptor RXR-alpha (Homo sapiens) (UniProt P19793). Described as above. The following applies: HEK293T RXRa-UAS-bla, beta-lactamase ratio, antagonist mode. The procedure, abridged: as §2
In assay [11] the target is Thyroid hormone receptor beta (Homo sapiens) (UniProt P10828). Put plainly: qHTS assay for small molecule antagonists of thyroid hormone receptor beta signaling (AID 588547; active = well fitted inhibition curve with a large enough effect in the signal ratio, with a control signal flat, not every such curve was filed as active; the % refers to the signal ratio;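 also: cells stimulated with 0.4 nM T3 agonist during compound exposure; series mostly up to about 77 µM; % is scaled to controls: 0 for no effect and ±100 for the full control effect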). The following applies: TR-UAS-bla HEK293, beta-lactamase ratio, antagonist mode, 18 h. The essentials:
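TR-UAS-bla GripTite HEK293 cells in 2% charcoal/dextran FBS medium were preincubated 4 h at 37 C, given compound (0.59 nM to 92 uM) plus 0.4 nM T3 (final) for 18 h, then CCF4 for 2 h at RT; Hill fit gave IC50.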

A short description of assay [12]: qHTS assay for small molecule agonists of the antioxidant response element (ARE) signaling pathway (AID 651741; active = well fitted activation curve with a large enough effect in the signal ratio; the % refers to the signal ratio; also: potency is read from the fitted curve at half-maximal effect; as to activation: % of control where 0% means no effect). The procedure, abridged: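 Reporter: beta-lactamase under ARE, stably in HepG2. Exposure: 16 h, 37 C, compounds delivered in DMSO by pin tool after 5 h cell preincubation. Readout: FRET substrate fluorescence after 2 h at RT.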
A short description of assay [13]: qHTS assay for small molecule activators of the p53 signaling pathway (AID 651743; active = well fitted activation curve with a large enough effect in the signal ratio, not every such curve was filed as active; the % refers to the signal ratio; also: series mostly up to about 92 µM; % of control where 0% means no effect). Particulars: HCT-116 p53RE-bla, beta-lactamase FRET ratio, 16 h; activation: stronger effect = higher value. The essentials: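 Agonist-mode quantitative HTS in HCT-116 cells carrying a p53-response-element beta-lactamase reporter; 16 h compound treatment at 37 C, then FRET substrate loading for 2 h at room temperature and fluorescence read.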

Assay [14] in a line: qHTS assay for environmental chemicals that activate the Aryl hydrocarbon Receptor (AhR) signaling pathway (AID 651777; active = well fitted curve in the direction sought with a large enough effect; an effect the other way counts as inactive or inconclusive; also: % of control where 0% means no effect; nearly all actives have a fitted effect of over 15% in size). Particulars: 1A2-DRE human hepatoma cells, luciferase, 24 h; activation: stronger effect = higher value. The essentials:
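Measured luciferase activity, read 30 min after One-Glo addition at room temperature, from human hepatoma cells bearing a dioxin response element–CYP1A2 promoter reporter and exposed to compound for 24 hr at 37 C.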

Assay [15] addresses Peroxisome proliferator-activated receptor alpha (Homo sapiens) (UniProt Q07869). Put plainly: qHTS assay for small molecule agonists of the peroxisome proliferator-activated receptor alpha (PPARalpha) signaling pathway (AID 651778; active = well fitted curve in the direction sought with a large enough effect; an effect the other way counts as inactive or inconclusive; also: % of control where 0% means no effect). The following applies: PathHunter PPARalpha complementation, chemiluminescence, 6 h; max response: stronger effect = higher value. The procedure, abridged: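 Cells plated at 2,000/well and held overnight at 37 C, 5% CO2, then compound added by pin tool for 6 hr; after PathHunter detection reagent and 60 min at room temperature, chemiluminescence from enzyme complementation was read.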

A short description of assay [16]: qHTS assay for small molecule agonists of the antioxidant response element (ARE) signaling pathway measured by Nrf2-dependant transcriptional activity - cell viability counter screen (AID 720653; active = well fitted curve in the direction sought with a large enough effect in the repeat runs; an effect the other way counts as inactive or inconclusive; also: % is scaled to controls: 0 for no effect and ±100 for the full control effect). The following applies: ARE-bla HepG2 viability, CellTiter-Glo ATP luminescence, 16 h; max response: stronger effect = lower value. The essentials:
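ARE-bla HepG2 cells (2,000/well) rested 5 hrs at 37C/5% CO2, then exposed to compounds in DMSO for 16 hrs. Viability was read in the same wells as intracellular ATP by luminescence, 30 min at room temperature after reagent addition.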

Assay [17] in a line: qHTS assay for cell viability of HEK293 cells (AID 743288; active = well fitted curve in the direction sought with a large enough effect; an effect the other way counts as inactive or inconclusive; also: % is scaled to controls: 0 for no effect and ±100 for the full control effect; nearly all actives have a fitted effect of over 50% in size). Particulars: ATP luminescence (CellTiter-Glo), 18 h; max response: stronger effect = lower value. The essentials:
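After 18 h compound exposure at 37 C, parental HEK293 cells (2,000/well) are lysed with CellTiter-Glo and luminescence is read following 30 min at room temperature.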

Assay [18] is described as follows: qHTS assay for cell viability of the p53RE-bla HCT-116 cell line (AID 743292; active = well fitted curve in the direction sought with a large enough effect; an effect the other way counts as inactive or inconclusive; also: % is scaled to controls: 0 for no effect and ±100 for the full control effect; nearly all actives have a fitted effect of over 55% in size). The procedure, abridged: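 Intracellular ATP of p53RE-bla HCT-116 cells measured by luciferase luminescence following 16 h compound incubation at 37 C; DMSO-only wells served as vehicle controls.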
Assay [19] in a line: qHTS assay for small molecule agonists of the antioxidant response element (ARE) signaling pathway measured by Nrf2-dependant transcriptional activity (AID 720636; active = well fitted curve in the direction sought with a large enough effect in the repeat runs; an effect the other way counts as inactive or inconclusive;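 also: HepG2 cells with an ARE-driven luciferase reporter; % of control where 0% means no effect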). The procedure, abridged:
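In HepG2 cells engineered with an Nrf2-responsive luciferase gene, ARE induction was quantified as luminescence after 16 hr compound treatment at 37 C.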

For assay [20], the target named is Nuclear receptor subfamily 1 group I member 2 (Rattus norvegicus) (UniProt Q9R1A7). The assay is described as follows: qHTS assay for small molecule activators of the rat pregnane X receptor (rPXR) signaling pathway (AID 651751; call rule not given here; also: 0% is about no effect). The following applies: rPXR reporter cells, luciferase (One-Glo), 24 h.

Values joined by “and” are separate entries in the source; they are usually repeats but may differ in a detail not shown here. Equal values may be shown once. Results filed as inconclusive are left out. Active and inactive are the calls of the source. Unless noted, calls follow the shape of the full dose curve.

Chain of Retinoic acid receptor RXR-alpha (Homo sapiens) (P19793 whole entry, looked up): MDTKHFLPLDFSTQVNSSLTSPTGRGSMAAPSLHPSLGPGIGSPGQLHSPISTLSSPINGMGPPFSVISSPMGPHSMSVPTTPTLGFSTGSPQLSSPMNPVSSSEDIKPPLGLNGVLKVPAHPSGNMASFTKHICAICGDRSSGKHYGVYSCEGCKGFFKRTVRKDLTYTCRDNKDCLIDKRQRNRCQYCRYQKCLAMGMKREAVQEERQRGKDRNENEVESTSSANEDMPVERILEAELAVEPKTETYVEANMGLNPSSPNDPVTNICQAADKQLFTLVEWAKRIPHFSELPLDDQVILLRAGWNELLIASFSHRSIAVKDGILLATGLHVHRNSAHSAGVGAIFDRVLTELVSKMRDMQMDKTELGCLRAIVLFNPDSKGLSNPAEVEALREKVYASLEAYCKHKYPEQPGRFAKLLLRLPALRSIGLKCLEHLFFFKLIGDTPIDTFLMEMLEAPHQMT
Chain of Bile acid receptor (Homo sapiens) (Q96RI1 whole entry, looked up): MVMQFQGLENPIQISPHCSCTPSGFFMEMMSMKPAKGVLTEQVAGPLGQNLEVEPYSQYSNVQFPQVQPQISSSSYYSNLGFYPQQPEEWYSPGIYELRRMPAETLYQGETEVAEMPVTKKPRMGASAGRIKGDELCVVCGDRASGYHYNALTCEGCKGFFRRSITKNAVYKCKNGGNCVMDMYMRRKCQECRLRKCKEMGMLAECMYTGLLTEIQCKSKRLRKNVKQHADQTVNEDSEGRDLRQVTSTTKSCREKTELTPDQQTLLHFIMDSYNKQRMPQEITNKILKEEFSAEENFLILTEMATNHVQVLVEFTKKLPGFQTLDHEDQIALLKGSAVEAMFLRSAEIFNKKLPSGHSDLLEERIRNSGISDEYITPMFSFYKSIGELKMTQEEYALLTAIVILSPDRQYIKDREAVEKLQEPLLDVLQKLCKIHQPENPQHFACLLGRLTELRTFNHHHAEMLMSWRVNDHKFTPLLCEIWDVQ
Chain of Thyroid hormone receptor beta (Homo sapiens) (P10828 whole entry, looked up): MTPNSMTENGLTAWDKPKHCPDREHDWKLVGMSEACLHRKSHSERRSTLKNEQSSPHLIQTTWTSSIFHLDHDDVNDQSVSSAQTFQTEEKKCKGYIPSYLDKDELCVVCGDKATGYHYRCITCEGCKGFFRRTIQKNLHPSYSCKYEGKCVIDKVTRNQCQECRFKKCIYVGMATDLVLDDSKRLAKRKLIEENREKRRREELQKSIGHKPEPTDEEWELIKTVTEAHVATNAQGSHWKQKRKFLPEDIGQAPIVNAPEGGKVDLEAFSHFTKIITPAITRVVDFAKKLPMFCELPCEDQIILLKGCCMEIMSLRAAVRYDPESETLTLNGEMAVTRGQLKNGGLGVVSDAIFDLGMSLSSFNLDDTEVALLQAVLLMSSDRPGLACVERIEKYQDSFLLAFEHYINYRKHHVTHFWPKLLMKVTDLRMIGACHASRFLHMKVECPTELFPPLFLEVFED
Chain of Peroxisome proliferator-activated receptor delta (Homo sapiens) (Q03181 whole entry, looked up): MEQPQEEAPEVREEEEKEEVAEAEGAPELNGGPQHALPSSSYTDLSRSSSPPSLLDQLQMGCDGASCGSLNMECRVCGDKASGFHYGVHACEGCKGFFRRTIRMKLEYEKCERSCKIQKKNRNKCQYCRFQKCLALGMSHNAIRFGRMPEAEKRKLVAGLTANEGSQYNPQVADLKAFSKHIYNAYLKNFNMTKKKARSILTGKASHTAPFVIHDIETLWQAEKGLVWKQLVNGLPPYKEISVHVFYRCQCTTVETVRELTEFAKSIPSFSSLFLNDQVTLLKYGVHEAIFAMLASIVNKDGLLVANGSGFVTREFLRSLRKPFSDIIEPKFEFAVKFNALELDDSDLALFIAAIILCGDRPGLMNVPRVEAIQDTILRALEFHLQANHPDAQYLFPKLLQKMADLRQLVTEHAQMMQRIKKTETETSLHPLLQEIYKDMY
Chain of Peroxisome proliferator-activated receptor alpha (Homo sapiens) (Q07869 whole entry, looked up): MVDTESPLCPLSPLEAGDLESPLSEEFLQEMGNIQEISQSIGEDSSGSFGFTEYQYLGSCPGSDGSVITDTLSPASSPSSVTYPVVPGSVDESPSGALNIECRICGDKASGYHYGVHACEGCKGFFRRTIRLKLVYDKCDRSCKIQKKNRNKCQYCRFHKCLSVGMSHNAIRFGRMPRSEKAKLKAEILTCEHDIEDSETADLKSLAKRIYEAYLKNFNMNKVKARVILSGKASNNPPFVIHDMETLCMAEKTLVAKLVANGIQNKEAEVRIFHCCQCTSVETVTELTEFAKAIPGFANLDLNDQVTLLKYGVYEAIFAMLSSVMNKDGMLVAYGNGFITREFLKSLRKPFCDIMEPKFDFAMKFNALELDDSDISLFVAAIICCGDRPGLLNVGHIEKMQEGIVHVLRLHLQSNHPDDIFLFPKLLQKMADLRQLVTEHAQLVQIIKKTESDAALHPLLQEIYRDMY
Chain of Nuclear receptor subfamily 1 group I member 2 (Rattus norvegicus) (Q9R1A7 whole entry, looked up): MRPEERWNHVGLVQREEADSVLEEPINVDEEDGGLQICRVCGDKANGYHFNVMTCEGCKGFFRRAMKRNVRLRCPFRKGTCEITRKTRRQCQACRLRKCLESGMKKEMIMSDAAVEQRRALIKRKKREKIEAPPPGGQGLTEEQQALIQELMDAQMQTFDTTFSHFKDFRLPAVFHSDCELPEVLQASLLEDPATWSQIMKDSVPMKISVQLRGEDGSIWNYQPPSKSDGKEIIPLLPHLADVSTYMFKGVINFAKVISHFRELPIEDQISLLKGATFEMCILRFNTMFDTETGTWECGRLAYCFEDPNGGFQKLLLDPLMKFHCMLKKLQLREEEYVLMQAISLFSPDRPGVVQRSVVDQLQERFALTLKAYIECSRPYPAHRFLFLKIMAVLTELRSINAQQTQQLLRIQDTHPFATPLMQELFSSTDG
Chain of Vitamin D3 receptor (Homo sapiens) (P11473 whole entry, looked up): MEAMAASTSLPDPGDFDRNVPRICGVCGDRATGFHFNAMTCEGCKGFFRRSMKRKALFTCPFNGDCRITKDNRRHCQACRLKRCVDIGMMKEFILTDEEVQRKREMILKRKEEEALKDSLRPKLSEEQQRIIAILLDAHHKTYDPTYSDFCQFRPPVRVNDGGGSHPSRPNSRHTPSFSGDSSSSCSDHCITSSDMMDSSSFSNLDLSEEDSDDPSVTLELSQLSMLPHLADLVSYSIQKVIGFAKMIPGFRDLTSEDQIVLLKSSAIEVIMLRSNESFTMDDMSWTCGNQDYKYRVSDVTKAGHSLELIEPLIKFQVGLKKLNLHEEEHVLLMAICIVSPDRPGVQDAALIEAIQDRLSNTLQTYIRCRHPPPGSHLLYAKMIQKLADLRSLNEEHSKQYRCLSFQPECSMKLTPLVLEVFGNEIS

Regarding `C#CCC1=C(C)[C@H](OC(=O)[C@H]2[C@H](C=C(C)C)C2(C)C)CC1=O`, the Potency result in [1], in [5], in [7], in [8] and in assay [18] was “inactive” throughout. Moreover, the activation in [2] is 1.85% (inactive); in assay [13], 1.18% (inactive); in [14] it was 9.06% (inactive). Moreover, the outcome in [3] and in assay [6] was inactive. The max response in assay [4] is 25.2%; in assay [9], -0.262%; in assay [10], -4.47% (inactive); in [15], 3.44% (inactive); in assay [16], -1.44% (inactive); in assay [17], -10.8% (inactive). Moreover, the activity change % (negative = inhibition) in assay [11] is -5.41% (inactive). In addition, in assay [12], the Potency is 61.1 µM (active).
For the molecule `Cc1nc(N(C)C)nc(OC(=O)N(C)C)c1C`, the Potency entry in assay [1], in assay [5], in assay [7], in assay [8], in assay [19] and in assay [18] was “inactive” throughout. The activation in assay [2] was 2.16% (inactive); in assay [14], -0.147% (inactive). Moreover, in [3], the result was inactive. Further, the max response in assay [4] was 13.1%; in assay [9] it was -14.1%; in assay [15], -0.626% (inactive); in assay [16], -25.3% (inactive); in [17], -11.4% (inactive); in [20], -4.44% (inactive). For the same molecule, the activity change % (negative = inhibition) in assay [11] was -14.4% (inactive).
For the molecule `CCCN(CCOc1c(Cl)cc(Cl)cc1Cl)C(=O)n1ccnc1`, the Potency result in [1], in assay [5], in assay [19] and in assay [18] was “inactive” each time. Also, the activation in assay [2] is 4.58% (inactive). The result in [3] was inactive. Moreover, the max response is 26.8% and 55.9% in assay [4]; -20.2% (inactive) and 3.11% (inactive) in assay [16]; -28.6% (inactive) and -28.7% (inactive) in assay [17]. Moreover, the activity change % (negative = inhibition) in assay [11] is 22.9% (inactive). The Potency in assay [12] is 30.6 µM (active) and 48.6 µM (active).
Take `O=C(O)c1c(Cl)ccc2cc(Cl)cnc12`: the Potency entry in assay [1], in assay [5], in assay [7], in assay [12], in assay [19] and in assay [18] was “inactive” throughout. The activation in [2] is 0.431% (inactive); in [14] it was 2.06% (inactive). Further, the outcome in assay [3] was inactive. Besides, the max response is 71.4% in [4]; 3.11% in assay [9]; -13.1% (inactive) in assay [10]; -2.09% (inactive) in assay [15]; -9.56% (inactive) in assay [16]; -11.4% (inactive) in assay [17]. For the same molecule, the max response in assay [20] was -2.15% (inactive).
